Data on ten compounds can be found in PubChem BioAssay (Tox21).

Records with an inconclusive call do not appear. A number with no mark means an inactive call. Calls of active or inactive are those of the source. Unless noted, the call rests on the fitted dose curve; in most records, active means well fitted curve in the direction sought with a large enough effect in the repeat runs; inconclusive means weak or mixed curves; inactive means no such curve, though single readings can be large; an effect the other way counts as inactive or inconclusive.

A short description of assay [1]: qHTS assay to identify small molecule agonists of the RXR signaling pathway - cell viability counter screen (AID 1159529). Further: series mostly up to about 77 µM; nearly all actives have a fitted effect of over 50% in size. The essentials: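 RXR-alpha-UAS-bla HEK 293T cells in medium with 2% charcoal-stripped FBS were pre-incubated 5 hr, then compound-treated 16 hr at 37 C. Viability was read by CellTiter-Glo luminescence in the same wells as the beta-lactamase assay, with tetraoctyl ammonium bromide as positive control.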
On the technique in general: In qHTS, concentration-response curves come from the screen itself.

Assay [2] is described as follows: qHTS assay to identify small molecule antagonists of the retinoid acid receptor (RAR) signaling pathway - cell viability counter screen (AID 1159551). Further: nearly all actives have a fitted effect of over 35% in size. The method in brief: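 Measured by luminescent ATP detection, viability reflects C3RL4 cells treated 6 h at 37 C with test chemicals in the presence of 1 uM (final) retinol.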
Assay [3] in a line: qHTS assay to identify small molecule antagonists of the estrogen related receptor (ERR) signaling pathway from Tox21 library - cell viability counter screen (AID 1224834). Further: nearly all actives have a fitted effect of over 30% in size. Further: potency means the concentration at half of the fitted maximal effect. The method in brief:
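Seeded ERR cells were rested 6 h at 37 C/5% CO2 before compounds, positive and negative controls or DMSO were added. Incubation continued for 17.5 h, and viability was then quantified by CellTiter-Fluor fluorescence.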

Assay [4] deals with Luciferin 4-monooxygenase (Photinus pyralis) (UniProt P08659). Briefly: qHTS assay to identify small molecule inhibitors of firefly luciferase (AID 1224835). Further: nearly all actives have a fitted effect of over 25% in size. Further: potency means the concentration at half of the fitted maximal effect. On activity change, negative = inhibition: series mostly up to about 120 µM. The essentials:
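Biochemical qHTS: compounds run as interplate titrations against purified firefly enzyme, with D-luciferin and ATP each at its KM concentration. Light output recorded by CCD imaging.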

Assay [5] in a line: qHTS assay to identify small molecule agonists of the constitutive androstane receptor (CAR) signaling pathway - cell viability counter screen (AID 1224836). Further: series mostly up to about 92 µM; nearly all actives have a fitted effect of over 45% in size. The essentials: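 HepG2 cells stably carrying hCAR and a CYP2B6-2.2kb reporter; 15-concentration compounds plus PK11195 (final 0.75 uM), 23 hr at 37 C/5% CO2. Viability read by CellTiter-Fluor fluorescence.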
Assay [6] can be described thus: qHTS assay to identify small molecule antagonists of the constitutive androstane receptor (CAR) signaling pathway - cell viability counter screen (AID 1224837). Further: series mostly up to about 92 µM; nearly all actives have a fitted effect of over 45% in size. The essentials:
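To flag cytotoxic false antagonists, HepG2 hCAR/CYP2B6-2.2kb cells were treated 23 hr with 15-concentration compound series and 50 nM CITCO at 37 C/5% CO2; CellTiter-Fluor fluorescence was the measured end point.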

Assay [7] addresses Nuclear receptor subfamily 1 group I member 3 (Homo sapiens) (UniProt Q14994). Briefly: qHTS assay to identify small molecule antagonists of the constitutive androstane receptor (CAR) signaling pathway (AID 1224838).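 Further: HepG2 cells stably expressing hCAR with CYP2B6 luciferase reporter stimulated by CITCO; nearly all actives have a fitted effect of over 40% in size.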 The method in brief:
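Human hepatoma HepG2 cells expressing hCAR and a CYP2B6 promoter (2.2 kb) luciferase construct; compound titration (15 points) with 50 nM CITCO final, 24 h at 37 C/5% CO2; luminescence via ONE-Glo after 30 min at room temperature.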

For assay [8] the target is unchanged. Briefly: qHTS assay to identify small molecule agonists of the constitutive androstane receptor (CAR) signaling pathway (AID 1224839). Further: nearly all actives have a fitted effect of over 15% in size. Further: potency means the concentration at half of the fitted maximal effect. On activation: series mostly up to about 92 µM. The method in brief:
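HepG2 cells stably co-transfected with hCAR and a CYP2B6-2.2kb luciferase reporter; compounds at 15 concentrations with 0.75 uM PK11195 present. After 24 hr at 37 C, luciferase read by ONE-Glo luminescence.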

Assay [9] in a line: qHTS assay to identify small molecule antagonists of the estrogen related receptor signaling pathway with the pleiotropic PPARgamma coactivator (PGC) from Tox21 10K library - cell viability counter screen (AID 1224840; active means well fitted cell-killing curve with a large enough effect in the repeat runs, not every such curve was filed as active; further: nearly all actives have a fitted effect of over 40% in size). The essentials:
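Seeded PGC/ERR cells (2,000/well, 6 h, 37 C/5% CO2) get compound by pin tool; 17.5 h incubation at 37 C; CellTiter-Fluor added, 30 min, fluorescence measured.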

Assay [10] in a line: qHTS assay to identify small molecule agonists of the estrogen related receptor signaling pathway with the pleiotropic PPARgamma coactivator (PGC) from Tox21 10K library (AID 1224842). Further: nearly all actives have a fitted effect of over 15% in size. Further: potency means the concentration at half of the fitted maximal effect. The essentials: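 PGC/ERR reporter cell line, 2,000 cells per well, incubated 6 h at 37 C before 23 nL compound in DMSO was added. After 18 h at 37 C, One-Glo luminescence read following 30 min at room temperature.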

For assay [11], the target named is Thyrotropin receptor (Homo sapiens) (UniProt P16473). Briefly: qHTS assay to identify small molecule agonists of the thyroid stimulating hormone receptor (TSHR) signaling pathway (AID 1224843; calls by dose curve; further: nearly all actives have a fitted effect of over 45% in size; further: potency means the concentration at half of the fitted maximal effect). The essentials:
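Agonist-mode screen: TSHR HEK293 cells received test chemicals for half an hour at room temperature, then HTRF cAMP detection reagents for one hour prior to fluorescence measurement. Each chemical ran as a 15-concentration series, triplicated.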

Assay [12] in a line: qHTS assay to identify small molecule antagonists of the estrogen related receptor signaling pathway with the pleiotropic PPARgamma coactivator (PGC) from Tox21 10K library (AID 1224841; call rule not given here; further: actives are mostly falling curves and most rising ones were filed inactive; nearly all actives have a fitted effect of over 50% in size; further: potency means the concentration at half of the fitted maximal effect; on activity, negative = inhibition: series mostly up to about 92 µM). The essentials: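 Test chemicals dissolved in DMSO were applied to pre-incubated (6 h) PGC/ERR cells at 2,000 cells/well for an 18 h, 37 C treatment; reporter luminescence was then read using One-Glo.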

A short description of assay [13]: qHTS assay to identify small molecule antagonists of the estrogen related receptor (ERR) signaling pathway - cell viability counter screen (AID 1224818). Further: series mostly up to about 46 µM. The method in brief: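 Compounds dissolved in DMSO were applied to ERR cells seeded at 2,000 per well 6 h earlier. Cell viability followed 17.5 h later via 30-min CellTiter-Fluor fluorescence.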
Assay [14] is described as follows: qHTS assay to identify small molecule antagonists of the estrogen related receptor (ERR) signaling pathway (AID 1224819; further: series mostly up to about 46 µM; nearly all actives have a fitted effect of over 50% in size). The method in brief: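 Compounds dissolved in DMSO were pin-transferred onto ERR cells that had been plated 6 h earlier, and cells were then incubated 18 h at 37 C; signal was luciferase luminescence via One-Glo.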
Assay [15] is described as follows: qHTS assay to identify small molecule agonists of the estrogen related receptor (ERR) signaling pathway (AID 1224820). The essentials:
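After 6 h plating (2,000 cells/well) and 18 h compound treatment at 37 C, ERR cells were lysed with One-Glo and luminescence read after 30 min at room temperature.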

The test system of assay [16] is estrogen-related receptor alpha (ERRalpha) with PGC-1alpha coactivator, human. Put plainly: qHTS assay to identify small molecule antagonists of the estrogen related receptor signaling pathway with the pleiotropic PPARgamma coactivator (PGC) (AID 1224821; calls by dose curve;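 further: series mostly up to about 46 µM; lower luminescence signal means antagonism of PGC/ERR signalling; nearly all actives have a fitted effect of over 50% in size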). The method in brief: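 Luminescence from One-Glo luciferase reagent (30 min, room temperature) measured after 18 h compound treatment at 37 °C. Cells carry the PGC/ERR reporter and were seeded 6 h prior to dosing.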

A short description of assay [17]: qHTS assay to identify small molecule antagonists of the estrogen related receptor signaling pathway with the pleiotropic PPARgamma coactivator (PGC) cell viability counter screen (AID 1224822; further: series mostly up to about 46 µM). The essentials:
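Counter screen for cell viability: PGC/ERR cells, 6 h pre-incubation after plating, 17.5 h compound exposure at 37 C, fluorescence from CellTiter-Fluor after 30 min.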

Assay [18] is described as follows: qHTS assay to identify small molecule agonists of the estrogen related receptor signaling pathway with the pleiotropic PPARgamma coactivator (PGC) (AID 1224823). The method in brief: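 Luminescence from One-Glo reagent (30 min, room temperature) was read after 18 h compound treatment at 37 C of PGC/ERR cells plated 6 h beforehand; compounds delivered in DMSO by pin tool.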
On the % scale 0 is the no-effect control and ±100 the full control effect.

Sequence of Thyrotropin receptor (Homo sapiens) (P16473 whole entry, looked up): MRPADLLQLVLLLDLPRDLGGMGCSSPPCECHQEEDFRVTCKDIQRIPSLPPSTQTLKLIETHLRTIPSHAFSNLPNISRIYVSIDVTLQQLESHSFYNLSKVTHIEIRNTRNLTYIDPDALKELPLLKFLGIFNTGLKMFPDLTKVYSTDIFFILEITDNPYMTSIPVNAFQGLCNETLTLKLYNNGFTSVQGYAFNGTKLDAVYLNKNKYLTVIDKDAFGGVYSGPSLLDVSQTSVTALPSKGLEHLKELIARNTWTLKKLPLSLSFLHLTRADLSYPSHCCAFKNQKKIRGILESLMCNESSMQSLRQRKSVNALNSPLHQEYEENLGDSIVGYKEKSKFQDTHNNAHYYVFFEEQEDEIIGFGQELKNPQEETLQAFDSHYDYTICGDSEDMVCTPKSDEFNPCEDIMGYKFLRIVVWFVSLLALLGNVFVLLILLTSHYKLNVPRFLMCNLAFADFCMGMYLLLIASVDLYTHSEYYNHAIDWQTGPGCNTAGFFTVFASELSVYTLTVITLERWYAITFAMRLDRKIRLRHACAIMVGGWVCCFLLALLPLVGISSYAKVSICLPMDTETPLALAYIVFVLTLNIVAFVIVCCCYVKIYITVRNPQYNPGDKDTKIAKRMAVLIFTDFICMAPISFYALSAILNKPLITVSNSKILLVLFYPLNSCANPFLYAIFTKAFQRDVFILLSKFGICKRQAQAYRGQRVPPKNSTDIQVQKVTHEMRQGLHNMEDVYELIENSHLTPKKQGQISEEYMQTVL
Sequence of Luciferin 4-monooxygenase (Photinus pyralis) (P08659 whole entry, looked up): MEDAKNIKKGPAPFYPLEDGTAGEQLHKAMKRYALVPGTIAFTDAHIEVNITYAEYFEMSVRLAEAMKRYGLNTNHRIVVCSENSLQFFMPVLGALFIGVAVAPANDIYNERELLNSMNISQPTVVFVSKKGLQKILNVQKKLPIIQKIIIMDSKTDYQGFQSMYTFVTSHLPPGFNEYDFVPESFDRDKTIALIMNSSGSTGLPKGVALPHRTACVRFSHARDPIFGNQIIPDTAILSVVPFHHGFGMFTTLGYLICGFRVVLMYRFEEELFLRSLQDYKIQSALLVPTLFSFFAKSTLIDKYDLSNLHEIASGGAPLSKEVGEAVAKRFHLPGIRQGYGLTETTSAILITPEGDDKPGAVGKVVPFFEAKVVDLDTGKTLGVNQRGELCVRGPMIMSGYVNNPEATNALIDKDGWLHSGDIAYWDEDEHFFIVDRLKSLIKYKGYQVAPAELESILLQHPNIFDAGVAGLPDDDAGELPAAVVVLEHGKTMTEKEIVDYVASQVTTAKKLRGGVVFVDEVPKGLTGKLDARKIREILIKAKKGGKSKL
Sequence of Nuclear receptor subfamily 1 group I member 3 (Homo sapiens) (Q14994 whole entry, looked up): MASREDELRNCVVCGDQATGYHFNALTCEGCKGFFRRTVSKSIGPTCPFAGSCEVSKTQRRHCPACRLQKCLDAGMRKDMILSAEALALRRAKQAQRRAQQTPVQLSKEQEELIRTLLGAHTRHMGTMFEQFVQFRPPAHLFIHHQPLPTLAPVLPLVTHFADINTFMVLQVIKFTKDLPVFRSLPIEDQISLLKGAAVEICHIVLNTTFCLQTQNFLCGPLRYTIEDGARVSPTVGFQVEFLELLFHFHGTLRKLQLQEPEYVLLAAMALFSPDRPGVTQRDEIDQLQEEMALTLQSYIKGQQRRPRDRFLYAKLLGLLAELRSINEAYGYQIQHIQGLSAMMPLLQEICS

In the case of `CCCCC(CC)COC(=O)CCCCCCCCC(=O)OCC(CC)CCCC` (centres undefined), the Potency entry in assay [1], in [2], in assay [3], in [4], in assay [5] and in assay [6] was “inactive” in each case. Further, the Potency result in assay [7], in assay [8], in [9], in assay [10] and in assay [11] was “inactive” throughout.
With `C1CCCNCCC1`, the Potency result in assay [1], in assay [2], in [3], in [4], in [5] and in [6] was “inactive” in each case. Besides, the Potency entry in assay [9], in [10] and in assay [11] was “inactive” each time. Further, the Potency in assay [12] is 4.32 µM (active).
Take `COS(=O)(=O)C(F)(F)F`: the Potency entry in assay [1], in assay [2], in [3], in [4], in assay [5] and in [6] was “inactive” throughout. Further, the Potency entry in [7], in [8], in assay [9] and in assay [11] was “inactive” each time.
Consider `NCCCN1CCOCC1`, for which the Potency result in assay [1], in assay [2], in assay [3], in [4], in [5] and in assay [6] was “inactive” throughout. For the same compound, the Potency entry in assay [7], in [8], in [9], in assay [12], in assay [10] and in assay [11] was “inactive” throughout.
With `CC(CC=O)c1ccccc1` (centres undefined), the Potency entry in assay [1], in [2], in assay [3], in [4], in assay [5] and in assay [6] was “inactive” each time. Also, the Potency result in assay [7], in assay [8], in [9] and in [11] was “inactive” in each case.
For the compound `CC(C)(CO)[N+](=O)[O-]`, the Potency result in assay [1], in [2], in assay [3], in [4], in assay [5] and in assay [6] was “inactive” each time. Further, the Potency entry in [7] and in assay [9] was “inactive” each time.
Consider `CCN(CC)CCNC(=O)c1cc(Br)c(N)cc1OC`, for which the Potency result in assay [1], in [2], in [3], in assay [4], in assay [5] and in [6] was “inactive” in each case. For the same compound, the Potency entry in [7], in assay [8], in [9], in assay [12], in [10] and in [11] was “inactive” each time.
For `O=C(O)CNCC(=O)O`, the activity change, negative = cytotoxicity was 3.65% [at 6.97 µM] in assay [1], -1.04% [at 8.39 µM] in assay [2] and 2.11% [at 8.39 µM] in [6]. The viability change, negative = cytotoxic in [3] is 2.9% [at 8.39 µM]; in assay [5], 4.87% [at 8.39 µM]; in assay [9], 0.614% [at 8.39 µM]. For the same compound, the activity change, negative = inhibition in [4] is 2.59% [at 10.5 µM]. Moreover, the activity, negative = inhibition in [7] was 15.5% [at 8.39 µM]. In [11], the activation is 4.36% [at 8.39 µM].
Regarding `CCCn1cnc2c1c(=O)n(CCCCC(C)=O)c(=O)n2C`, the Potency result in assay [1], in assay [2], in [14], in assay [16], in assay [3] and in [4] was “inactive” throughout. In addition, the Potency entry in assay [5], in [6], in assay [7], in assay [8], in [9] and in [10] was “inactive” each time. Besides, the result in assay [13], in assay [15], in assay [17] and in assay [18] was inactive.
Consider `COc1ccc(-c2nc3ccc(C4=NNC(=O)CC4C)cc3[nH]2)cc1` (centres undefined), for which the Potency result in [1], in assay [2], in assay [5], in assay [6], in assay [7] and in assay [12] was “inactive” throughout. For the same compound, the Potency was 13.3 µM (active) in [3]; 8.71 µM (active) in [4]; 3.76 µM (active) in [8]; 8.41 µM (active) in assay [10]; 9.44 µM (active) in [11].
